# The supplement of paper PMC9694430
# Test system: T1, LOC_OS04G38480-cb003
# T1 sequence (whole entry): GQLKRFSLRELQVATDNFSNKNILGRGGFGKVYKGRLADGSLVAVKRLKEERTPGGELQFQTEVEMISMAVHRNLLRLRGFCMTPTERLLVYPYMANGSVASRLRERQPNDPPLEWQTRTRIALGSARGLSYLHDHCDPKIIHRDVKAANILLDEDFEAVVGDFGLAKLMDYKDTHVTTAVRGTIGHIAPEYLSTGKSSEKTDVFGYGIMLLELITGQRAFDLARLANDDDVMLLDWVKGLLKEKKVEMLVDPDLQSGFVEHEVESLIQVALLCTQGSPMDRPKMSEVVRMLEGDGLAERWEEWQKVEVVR
# Experiment: thermal shift delta Tm vs DMSO control; higher = stronger stabilization (binding)
# Settings: 12.5 µM; protein concentration 2 µM
# Summary of the method: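 Rice kinase domain constructs, made in E. coli and purified, were placed in 96-well plates at 2 μM in 19.5 μl of 100 mM potassium phosphate pH 7.5, 150 mM NaCl, 10% glycerol and 5 × SYPRO Orange, with compound in DMSO. A temperature ramp from 25°C to 95°C at 0.05°C/s was used for differential scanning fluorimetry. The melting temperature shift is a triplicate mean compared with DMSO-only protein, derived from Boltzmann fits.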
# 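Further: purified Escherichia coli-expressed rice kinase domain construct.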
row,SMILES,thermal shift delta Tm
1,CC(C)(C)c1cc(C=C(C#N)C#N)cc(Br)c1O,-0.82 °C
2,C/C(O)=C(\C#N)C(=O)Nc1cc(Br)ccc1Br,1.9 °C
3,COc1ccc(C[C@H]2NC[C@H](O)[C@H]2OC(C)=O)cc1 [Anisomycin],0.22 °C
4,COc1cc([C@@H]2c3cc4c(cc3[C@H](O)[C@H]3COC(=O)[C@@H]23)OCO4)cc(OC)c1OC [Picropodophyllin (PPP)],0.78 °C
5,COc1ccc2c(c1)/C(=C/c1cnc[nH]1)C(=O)N2,2.32 °C
6,Cn1cc(C2=C(c3cn(C4CCN(Cc5ccccn5)CC4)c4ccccc34)C(=O)NC2=O)c2ccccc21,2.44 °C
7,CC(C)(C)c1cc(C=C(C#N)C#N)cc(C(C)(C)C)c1O [Tyrphostin 9],1.65 °C
8,Cc1ccccc1-n1c(Cn2ncc3c(N)ncnc32)nc2cccc(C)c2c1=O,-0.52 °C
9,COc1ccc(N(C(=O)Oc2c(C)cccc2C)c2ccnc(Nc3ccc(N4CCN(C)CC4)cc3)n2)c(OC)c1,1.41 °C
10,O=c1[nH]c2ccc(Cl)cc2c(N[C@@H]2CN3CCC2CC3)c1-c1nc2ccccc2[nH]1,2.51 °C
11,CCN1CCN(C(=O)Cc2ccc(Nc3ncc(F)c(Nc4ccc(C(=O)Nc5ccccc5Cl)cc4)n3)cc2)CC1 [Aurora A Inhibitor I],3.38 °C
